# Records with an inconclusive call do not appear. Calls of active or inactive are those of the source. How the source made its calls, unless noted: active means hit-call score of the fitted dose curve at least 0.9, where 1 is the maximum; inconclusive means response in the unintended direction; inactive means score below 0.9.
# How the values were obtained:
# [1] = CCTE_Shafer_MEA_dev_per_burst_interspike_interval: CCTE's Neural Network Formation Assay for Burst Interspike Interval, Shafer Lab (AID 2284044; active means hit-call score of the fitted dose curve at least 0.9, where 1 is the maximum; inactive means score below 0.9;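 further: mean spike spacing inside bursts as AUC over recordings on days 5 7 9 12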;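 on AC50: potency for a decrease of within-burst interspike interval below DMSO level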)
# How it was run: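 Developmental network-formation MEA in primary rat cortical cultures with exposure spanning days 0–12. Within-burst ISI is averaged per well and integrated across recording days by area under the curve, with DMSO as negative control baseline.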
# [2] = CCTE_Shafer_MEA_dev_burst_duration_mean: CCTE's Neural Network Formation Assay for Mean Burst Duration, Shafer Lab (AID 2284045; active means hit-call score of the fitted dose curve at least 0.9, where 1 is the maximum; inactive means score below 0.9;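 on AC50: curve fitted for loss meaning shorter burst duration than DMSO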)
# How it was run: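 Network-formation assay in primary rat cortical neurons; treatment spans twelve days of development. Mean burst duration per well is integrated by trapezoidal AUC and fitted in the loss-of-signal direction against DMSO baseline.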
# [3] = CCTE_Shafer_MEA_dev_interburst_interval_mean: CCTE's Neural Network Formation Assay for Mean Interburst Interval, Shafer Lab (AID 2284046; active means hit-call score of the fitted dose curve at least 0.9, where 1 is the maximum; inactive means score below 0.9;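 further: well-mean interburst interval of bursting electrodes as AUC over four recording days; curve fitted for decrease in interburst interval relative to DMSO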)
# How it was run: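 Rat cortical neurons, 1.5 x 10^5 cells/well, 48-well MEA; compound from day 0 through DIV 12, media and treatment renewed DIV 5/9. Recordings DIV 5, 7, 9, 12; well-mean interburst interval → trapezoidal AUC, loss direction vs DMSO.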
# [4] = CCTE_Shafer_MEA_dev_inter_network_spike_interval_mean: CCTE's Neural Network Formation Assay for Mean Inter-network Spike Interval, Shafer Lab (AID 2284047; active means hit-call score of the fitted dose curve at least 0.9, where 1 is the maximum; inactive means score below 0.9;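 on AC50: potency for a decrease in mean inter-network spike interval below DMSO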)
# How it was run: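 Primary rat cortical neurons on PEI-coated 48-well MEAs (16 electrodes/well) were exposed from plating day 0 to DIV 12, with dosing renewed at DIV 5 and 9. Recordings at DIV 5, 7, 9, 12 were collapsed by trapezoidal AUC, loss-of-signal fit vs DMSO.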
# [5] = CCTE_Shafer_MEA_dev_network_spike_number: CCTE's Neural Network Formation Assay for Number of Network Spikes, Shafer Lab (AID 2284048; active means hit-call score of the fitted dose curve at least 0.9, where 1 is the maximum; inactive means score below 0.9;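 further: synchronized bursts across electrodes counted on days 5 7 9 12 and integrated as AUC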;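 on AC50: fit as a loss of signal meaning fewer network spikes than DMSO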)
# How it was run: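 Extracellular recordings from 16-electrode wells track network formation in rat cortical cultures under continuous treatment from plating. The endpoint is network spike number, expressed as AUC across DIV 5–12 relative to DMSO vehicle.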
# [6] = CCTE_Shafer_MEA_dev_network_spike_peak: CCTE's Neural Network Formation Assay for Mean Number of Electrodes in Network Spike, Shafer Lab (AID 2284049; active means hit-call score of the fitted dose curve at least 0.9, where 1 is the maximum; inactive means score below 0.9;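 on AC50: fitted for loss of signal meaning fewer electrodes in network spikes than DMSO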)
# How it was run: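 Continuous 12-day exposure of rat cortical cultures, starting at plating, on MEA plates. Endpoint: electrodes participating in network-spike peaks, AUC across DIV 5–12, DMSO as negative control.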
# [7] = CCTE_Shafer_MEA_dev_spike_duration_mean: CCTE's Neural Network Formation Assay for Mean Spike Duration, Shafer Lab (AID 2284051; active means hit-call score of the fitted dose curve at least 0.9, where 1 is the maximum; inactive means score below 0.9;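 further: mean network spike duration pooled as area under curve over DIV 5 to 12 recordings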;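 on AC50: potency for a decrease in mean network spike duration versus DMSO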)
# How it was run: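 Rat cortical primary cultures, 48-well MEA (16 electrodes/well); compound from plating, renewed DIV 5, 9. Network spike duration (AxIS adaptive detector) recorded DIV 5/7/9/12, combined as trapezoidal AUC; loss direction vs DMSO.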
# [8] = CCTE_Shafer_MEA_dev_network_spike_duration_std: CCTE's Neural Network Formation Assay for Standard Deviation of Network Spike Duration, Shafer Lab (AID 2284052; active means hit-call score of the fitted dose curve at least 0.9, where 1 is the maximum; inactive means score below 0.9;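 further: area under curve of spike duration SD across recording days 5 to 12; hits are decreases in network spike duration SD versus DMSO vehicle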)
# How it was run: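 Rat cortical cultures, 1.5 x 10^5 cells/well, exposed continuously from plating to DIV 12 with media/compound renewal at DIV 5, 9. Spontaneous activity recorded DIV 5/7/9/12, AxIS adaptive spike detector; AUC across days; negative direction vs DMSO.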
# [9] = CCTE_Shafer_MEA_dev_per_network_spike_spike_number_mean: CCTE's Neural Network Formation Assay for Mean Number of Spikes in a Network Spike, Shafer Lab (AID 2284053; active means hit-call score of the fitted dose curve at least 0.9, where 1 is the maximum; inactive means score below 0.9)
# How it was run: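 Rat cortical primary cultures on 48-well MEA; compound from day 0, re-dosed with full media change DIV 5, 9. Recorded DIV 5, 7, 9, 12; spikes in 0.05 s window at network-spike peak ÷ total network spikes; AUC; loss vs DMSO.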
# [10] = CCTE_Shafer_MEA_dev_per_network_spike_spike_percent: CCTE's Neural Network Formation Assay for Percent of Spikes in a Network Spike, Shafer Lab (AID 2284054; active means hit-call score of the fitted dose curve at least 0.9, where 1 is the maximum; inactive means score below 0.9)
# How it was run: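 Developing networks of rat cortical neurons are dosed at day 0 and recorded extracellularly four times up to day 12. The endpoint is the area under the curve of percent spikes in network spikes, fitted in the negative direction relative to DMSO.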
# [11] = CCTE_Shafer_MEA_dev_LDH: CCTE's Lactate Dehydrogenase Assay for Cytotoxicity in the Neural Network Formation Assay, Shafer Lab (AID 2284068);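 further: exposure for twelve days from plating with re-dosing on DIV 5 and 9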
# How it was run: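 Rat cortical primary neurons, MEA culture; dosing day 0–12, full medium plus compound exchange DIV 5, 9. Read-out: LDH enzyme activity, spectrophotometric. DMSO = negative control/baseline; signal loss → cytotoxicity.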
# [12] = CCTE_Shafer_MEA_dev_AB: CCTE's Alamar Blue Assay for Cytotoxicity in the Neural Network Formation Assay, Shafer Lab (AID 2284083);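 further: resazurin reduction fluorescence as viability of cultured neurons; twelve days of exposure from plating with re-dosing on DIV 5 and 9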
# How it was run: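 Rat cortical primary cultures, 1.5 x 10^5 cells/well on MEA; continuous compound exposure over 12 days of network development, re-dosed with full medium change DIV 5 and 9. Alamar Blue fluorescence; loss of signal = cytotoxicity vs DMSO baseline.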
# [13] = CCTE_Shafer_MEA_dev_mutual_information_norm: CCTE's Neural Network Formation Assay for Mutual Information Normalization, Shafer Lab (AID 2284091; active means hit-call score of the fitted dose curve at least 0.9, where 1 is the maximum; inactive means score below 0.9;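 on AC50: mutual information between electrodes summarised as area under curve across four recording days; potency is for a decrease in mutual information relative to DMSO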)
# How it was run: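 Exposure of primary rat cortical neurons began at plating and ran to DIV 12, with full media and treatment renewal after DIV 5 and 9 recordings. Mutual information AUC (DIV 5–12) was analysed for loss versus DMSO.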
# [14] = CCTE_Shafer_MEA_dev_correlation_coefficient_mean: CCTE's Neural Network Formation Assay for Mean Correlation Coefficient, Shafer Lab (AID 2284093; active means hit-call score of the fitted dose curve at least 0.9, where 1 is the maximum; inactive means score below 0.9;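 on AC50: well mean pairwise spike train correlation integrated as AUC over recording days 5 to 12; potency fitted for loss of correlation relative to DMSO vehicle wells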)
# How it was run: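 Rat cortical cultures, 1.5 x 10^5 cells/well, dosed from day 0 for 12 days. Spontaneous spikes recorded DIV 5/7/9/12; electrode-pair correlation coefficients averaged, AUC taken. Fit in loss direction vs DMSO.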
# [15] = CCTE_Shafer_MEA_acute_LDH: CCTE's Lactate Dehydrogenase Assay for Cytotoxicity in the Neural Acute Assay, Shafer Lab (AID 2284086);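 further: active means LDH release rises above DMSO vehicle level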
# How it was run: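 Cytotoxicity readout: spectrophotometric LDH activity in supernatant of rat primary cortical neurons, post-plating day 13 or 15, sampled after 40 min compound exposure; signal gain relative to DMSO baseline.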
# [16] = IUF_NPC1b_proliferation_BrdU_72hr: Leibniz Research Institute for Environmental Medicine (IUF) 72-hour Neural Progenitor Cell Bromodeoxyuridine (BrdU) Proliferation Assay (NPC1b) (AID 2284207; active means hit-call score of the fitted dose curve at least 0.9, where 1 is the maximum; inactive means score below 0.9)
# How it was run: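 Neural progenitor spheres of human fetal origin are treated for three days; BrdU added for the last 16 h is quantified by luminescence ELISA, with DMSO as baseline and EGF/FGF omission as positive control.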
# [17] = IUF_NPC1a_proliferation_area_72hr: Leibniz Research Institute for Environmental Medicine (IUF) 72-hour Neural Progenitor Cell Proliferation Area Assay (NPC1a) (AID 2284208; active means hit-call score of the fitted dose curve at least 0.9, where 1 is the maximum; inactive means score below 0.9)
# How it was run: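 Proliferation is scored as sphere area gain in primary human fetal neural progenitors treated for 72 h in EGF/FGF-containing medium. Viability, LDH and BrdU readouts come from the same wells.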
# [18] = CCTE_Shafer_MEA_acute_AB: CCTE's Alamar Blue Assay for Cytotoxicity in the Neural Acute Assay, Shafer Lab (AID 2284069);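 further: active compounds lower the viability signal compared with DMSO wells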
# How it was run: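 Read-out: resazurin fluorescence (ex 544, em 590 nm) after CTB reagent at 1:6 dilution in fresh media. Cells: primary rat cortical neuron networks, DIV 13 or 15, chemically exposed on MEA plates; DMSO as negative control/baseline.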
# DIO2 (gene 1734) = test: CCTE_GLTED_hDIO2: CCTE's human Deiodinase 2 (DIO2) Inhibition Assay, Great Lakes Toxicology and Ecology Division (GLTED) Lab (AID 2284050)
# How it was run: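 Triplicate cell-free incubations (3 h) of human DIO2 with chemical preceded colorimetric Sandell-Kolthoff quantitation of liberated iodide; DMSO served as negative control for curve fitting.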
# DIO3 (gene 1735) = test: CCTE_GLTED_hDIO3: CCTE's human Deiodinase 3 (DIO3) Inhibition Assay, Great Lakes Toxicology and Ecology Division (GLTED) Lab (AID 2284055);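 further: potency is for inhibition seen as loss of released iodide signal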
# How it was run: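 Steps: incubate adenovirus-produced hDIO3 with chemical for 3 hours; detect freed iodide via cerium-arsenic Sandell-Kolthoff colorimetry; compare with DMSO baseline.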
smiles,measurement,setting,value
c1ccc2c(c1)c1cccc3ccc4cccc2c4c31,outcome,[1],inactive
same,outcome,[2],inactive
same,outcome,[3],inactive
same,AC50,[4],18.6 µM (active)
same,outcome,[5],inactive
same,outcome,[6],inactive
same,outcome,[7],inactive
same,outcome,[8],inactive
same,outcome,[9],inactive
same,outcome,[10],inactive
same,outcome,[11],inactive
same,outcome,[12],inactive
same,outcome,[13],inactive
same,outcome,[14],inactive
CC[Si](OC(C)=O)(OC(C)=O)OC(C)=O,outcome,[15],inactive
N#Cc1ccc(CC(=NNC(=O)Nc2ccc(OC(F)(F)F)cc2)c2cccc(C(F)(F)F)c2)cc1,AC50,[1],0.301 µM (active)
same,AC50,[2],0.358 µM (active)
same,AC50,[3],0.0632 µM (active)
same,AC50,[4],0.634 µM (active)
same,AC50,[5],0.763 µM (active)
same,AC50,[6],1.12 µM (active)
same,AC50,[7],0.685 µM (active)
same,AC50,[8],0.525 µM (active)
same,AC50,[9],1.08 µM (active)
same,outcome,[10],inactive
same,AC50,[11],15 µM (active)
same,outcome,[12],inactive
same,AC50,[13],0.672 µM (active)
same,AC50,[14],2.8 µM (active)
same,outcome,[16],inactive
same,outcome,[17],inactive
COc1cc(C=O)ccc1OC(=O)C(C)C,outcome,[15],inactive
CCCCCCCCC=O,outcome,[18],inactive
same,outcome,[15],inactive
CN(C)C(=N)N=C(N)N,outcome,[1],inactive
same,outcome,[2],inactive
same,outcome,[3],inactive
same,outcome,[4],inactive
same,outcome,[5],inactive
same,outcome,[6],inactive
same,outcome,[7],inactive
same,outcome,[8],inactive
same,outcome,[9],inactive
same,outcome,[10],inactive
same,outcome,[11],inactive
same,outcome,[12],inactive
same,outcome,[15],inactive
same,outcome,[13],inactive
same,outcome,[14],inactive
same,outcome,[16],inactive
same,outcome,[17],inactive
O=C(Oc1ccccc1)c1ccc(O)cc1,AC50,DIO2 (gene 1734),72.2 µM (active)
same,AC50,DIO3 (gene 1735),52.9 µM (active)
CCCCCCCCCCCCCC(=O)O,AC50,DIO2 (gene 1734),100 µM (active)
same,AC50,DIO3 (gene 1735),156 µM (active)
NCCNCCN,outcome,[18],inactive
same,outcome,[15],inactive
C=CCOC(=O)CCC1CCCCC1,outcome,[15],inactive
O=Nc1ccc(Nc2ccccc2)cc1,AC50,DIO2 (gene 1734),64.2 µM (active)
same,AC50,DIO3 (gene 1735),55.1 µM (active)
CC(=O)[C@H]1CC[C@H]2[C@@H]3CC=C4C[C@@H](O)CC[C@]4(C)[C@H]3CC[C@]12C,outcome,[15],inactive
C=C[Si](OCC)(OCC)OCC,outcome,[18],inactive
same,outcome,[15],inactive
CC(C)=CCCC(C)=CCCC(C)=CCO,AC50,DIO2 (gene 1734),28.5 µM (active)
same,AC50,DIO3 (gene 1735),17.9 µM (active)
C[C@H]1C[C@@H]2[C@H]([C@@H](O)C[C@@]3(C)[C@H]2CC[C@]3(O)C(=O)CO)[C@@]2(C)C=CC(=O)C=C12,outcome,[18],inactive
same,outcome,[15],inactive
OC[C@H]1O[C@H](O[C@]2(CCl)O[C@H](CCl)[C@@H](O)[C@@H]2O)[C@H](O)[C@@H](O)[C@H]1Cl,outcome,[18],inactive
same,outcome,[15],inactive
Cc1cc(C2(c3cc(C)c(O)cc3C)OS(=O)(=O)c3ccccc32)c(C)cc1O,outcome,[18],inactive
same,outcome,[15],inactive
CC(C)(COC(=O)c1ccccc1)COC(=O)c1ccccc1,outcome,[18],inactive
same,outcome,[15],inactive
CC(=O)OCCC(C)CC(C)(C)C (configuration not stated),outcome,[15],inactive
CCCCCCCCCCCCN,outcome,DIO2 (gene 1734),inactive
same,AC50,DIO3 (gene 1735),141 µM (active)
CCCCCCCCCCCCCCCC(=O)OC[C@H](O)[C@H]1OC(=O)C(O)=C1O,AC50,DIO2 (gene 1734),27.5 µM (active)
same,AC50,DIO3 (gene 1735),4.09 µM (active)
OC1OC[C@@H](O)[C@H](O)[C@H]1O (some centres not stated),outcome,[15],inactive
CCC(=O)/C=C/C1C(C)=CCCC1(C)C (configuration not stated),AC50,DIO2 (gene 1734),93.1 µM (active)
same,AC50,DIO3 (gene 1735),56.6 µM (active)
CCC(=O)OCc1ccccc1,outcome,[15],inactive

# — PubChem BioAssay (EPA / NIEHS)
